# Experimental data reported in ChEMBL document CHEMBL1201862, “PubChem BioAssay data set” (2004).
# About 3,200 (5.6%) of roughly 57,000 […] were called active. Rule as the data show it: active = GI50 up to about 1.1 µM and inactive = higher. A selection follows. Entries with a potency or affinity are not part of this list.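 48-hour exposure; five concentrations; linearly interpolated endpoints. Here, GI50 denotes the concentration required for 50% inhibition of growth.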
# System: SF-268
# Assay: NCI tumour cell line growth inhibition, 48 h
row,Substance,GI50
1,"[Bis(aminomethyl)ethylmethylsilane]tetrachloroplatinum(IV), CHEMBL2146192",2.43 µM
2,"[Bis(aminomethyl)tetramethylenesilane]tetrachloropaltinum(IV), CHEMBL2146189",3.52 µM
3,"[Bis(aminomethyl)dimethylsilane]tetrachloroplatinum(IV), CHEMBL2146190",2.74 µM
4,"[Bis(aminomethyl)diethylsilane]tetrachloroplatinum(IV), CHEMBL2146203",1.57 µM
5,"[Bis(aminomethyl)tetramethylenesilane]dichloropaltinum(II), CHEMBL2146205",21.8 µM
6,"[Bis(aminomethyl)dimethylsilane]dichloroplatinum (II), CHEMBL2146201",8.81 µM
7,"cis-Bis[[(trimethylsilyl)methyl]amino]tetrachloroplatinum(IV), CHEMBL2146191",13.6 µM
8,"mu-(1,7-nanodiamine-N,N')bis-(cis-aminedichloroplatimum (II)), CHEMBL2146215",8.97 µM
9,"CISPLATIN, CHEMBL11359",0.745 µM
10,"[Bis(aminomethyl)pentamethylenesilane]dichloropaltinum(II), CHEMBL2146202",3.46 µM
11,"[Bis(aminomethyl)pentamethylenesilane]tetrachloropaltinum(IV), CHEMBL2146204",3.59 µM
